Active and inactive are the calls of the source. A call without a number means that no potency is given here. The call rests on the fitted dose curve. Square brackets hold non-standard residues; d marks the D form. Peptide text beside a SMILES is read from it. Orn = NCCC[C@H](N)C(=O)O

A short description of this assay: qHTS profiling of Chloroquine Analogs as inhibitors of Plasmodium falciparum (DD2) proliferation. Particulars: Potency: Plasmodium falciparum Dd2 proliferation inhibition; series mostly up to 28.7 µM. An excerpt:
Plasmodium falciparum is a virulent malarial parasite that kills 1-2 million people worldwide each year. Transmitted by mosquitoes, the sporozoite form of the parasite enters the blood stream to infect hepatocytes, where they become merozoites that infect red blood cells (erythrocytes). Within erythrocytes, merozoites begin a […] cycle of growth and division, after which the parasite is released to infect new red blood cells. Gametocytes, which form within erythrocytes as well, circulate in the bloodstream and are ingested by the mosquito, thereby completing the life cycle. To profile malarial isolates for differential chemical responses and to identify inhibitors of malarial growth, an assay that measures P. falciparum growth and replication within erythrocytes was employed. This assay uses a DNA binding fluorescent dye (SYBR Green) to detect parasite DNA following cell lysis. Because mature erythrocytes lack DNA, only Plasmodium-derived DNA is detected.
The SYBR Green viability assay was adapted from a method described previously (Plouffe et al., 2008). For screening 3 ul culture medium was dispensed into 1536 well black clear bottom plates (Aurora Biotechnologies) using a Multidrop Combi (Thermo Fisher Scientific Inc.), 23 nL compounds in DMSO were added by a pin tool (Kalypsys), and 5 ul of erythrocytes infected with P. falciparum (0.3% parasitemia, 2.5% hematocrit final concentration) were added. The plates were incubated at 37 C in a humidified incubator in 5% CO2 for 72 h, and 2 ul lysis buffer (20 mM Tris HCl, 10 mM EDTA, 0.16% saponin, 1.6% triton X, 10X SYBR Green I supplied as 10,000X […] by Invitrogen) was added to each well. The plates were mixed for 25 sec with gentle shaking and incubated overnight at room temperature in the dark. The following morning, fluorescence intensity at 485(14) nm excitation and 535(25) nm emission wavelengths was measured on an EnVision (Perkin Elmer) plate reader. Plate reads were normalized relative to the control inhibitor (0.29 uM artemisinin) and vehicle (DMSO) wells present on each plate and then corrected by an algorithm using vehicle-only control plates at the beginning and end of the compound plate stack.
Consider `CSc1cccc(NC(=O)CC[C@H]2O[C@@H]3O[C@]4(C)CC[C@H]5[C@H](C)CC[C@@H]([C@@H]2C)[C@@]35OO4)c1`, for which the Potency was 26.6 nM (active).
The entry for `CCN(CC)CCOCCOC(=O)C(CC)(CC)c1ccccc1` is “inactive”.
The entry for `CCCCN(CCCC)CC(O)c1cc(Cl)cc2c1-c1ccc(Cl)cc1C2=Cc1ccc(Cl)cc1` (stereo not given) is “inactive”; for `COc1cc2c(cc1C(F)(F)F)N(C(=O)Nc1cc(F)cc(-c3cccnc3)c1)CC2` it is “inactive”; for `CCCCN(CCCC)CCC(O)c1cc2c(Cl)cc(Cl)cc2c2cc(C(F)(F)F)ccc12` (stereo not given) it is “inactive”.
The entry for `CN1CC[C@H](CN2c3ccccc3Sc3ccccc32)C1` is “inactive”; for `C#C[C@]1(O)CC[C@@H]2[C@H]3CCC4=CC(=O)CC[C@H]4[C@H]3C(=C)C[C@@]21CC` it is “inactive”; for `O[C@H](c1cc(C(F)(F)F)nc2c(C(F)(F)F)cccc12)[C@H]1CCCCN1` it is “inactive”.
Turning to `Cc1cccc(C)c1NC(=O)C(C)N` (stereo not given), the Potency entry was “inactive”.
The value for `CO[C@H]1O[C@@H]2O[C@@]3(C)CC[C@@H]4[C@@H](C)CC[C@@H]([C@H]1C)[C@@]24OO3` was “inactive”.
The figure for `CCOc1ccc(F)cc1C1(O)C(N)=Nc2ccc(Cl)cc21` (stereo not given) is 66.8 nM (active); for `COc1ncnc(NS(=O)(=O)c2ccc(N)cc2)c1OC` it is 1880 nM (active); for `O=C1C(=O)c2ccccc2C(O)=C1C1CCC(c2ccc(Cl)cc2)CC1` (stereo not given) it is “inactive”.
The value for `CC(C)C[C@@H]1NC(=O)[C@H](CCCN)NC(=O)[C@H](C(C)C)NC(=O)[C@@H]2CCCN2C(=O)[C@@H](Cc2ccccc2)NC(=O)[C@H](CC(C)C)NC(=O)[C@H](CCCN)NC(=O)[C@H](C(C)C)NC(=O)[C@@H]2CCCN2C(=O)[C@@H](Cc2ccccc2)NC1=O` (cyclo(V[Orn]L[dF]PV[Orn]L[dF]P)) was 0.7 nM (active); that for `COc1cccc(CCc2ccccc2OCC(CN(C)C)OC(=O)CCC(=O)O)c1` (stereo not given) was 943 nM (active).
On to `CN(C)CCOC(c1ccccc1)c1ccccc1`, for which the Potency was 1500 nM (active).
With `CC(CNC1CCCCC1)OC(=O)c1ccccc1` (stereo not given), the Potency result was “inactive”.
The value for `C[C@H]1[C@@H](CCC(=O)Nc2ccc(F)cc2)O[C@@H]2O[C@]3(C)CC[C@@H]4[C@H](C)CC[C@@H]1[C@@]24OO3` was “inactive”.
The value for `C[C@H]1[C@@H](OC(=O)CCC(=O)O)O[C@@H]2OC3(C)CC[C@H]4[C@H](C)CC[C@@H]1[C@@]24OO3` was “inactive”.
The value for `CC(=O)O[C@@]12CO[C@@H]1C[C@H](O)[C@@]1(C)C(=O)[C@H](O)C3=C(C)[C@@H](OC(=O)[C@H](O)[C@@H](NC(=O)OC(C)(C)C)c4ccccc4)C[C@@](O)([C@@H](OC(=O)c4ccccc4)[C@H]21)C3(C)C` was “inactive”.
With `CCCC(=O)O[C@]1(C(=O)CCl)[C@H](C)C[C@@H]2[C@H]3CCC4=CC(=O)C=C[C@]4(C)[C@@]3(F)C(=O)C[C@@]21C`, the Potency entry was “inactive”.
The value for `CC[C@H]1OC(=O)[C@H](C)[C@@H](O[C@H]2C[C@@](C)(OC)[C@@H](O)[C@H](C)O2)[C@H](C)[C@@H](O[C@@H]2O[C@H](C)C[C@H](N(C)C)[C@@H]2O)[C@](C)(O)C[C@@H](C)CN(C)[C@H](C)[C@@H](O)[C@]1(C)O` was “inactive”; that for `CCCC[C@@H]1C[C@@H](C(=O)NC([C@H](C)Cl)[C@H]2O[C@H](S)[C@H](O)[C@@H](O)[C@@H]2O)N(C)C1` (stereo not given in full) was “inactive”.
The entry for `NC(=NCc1ccccc1)NC(=O)c1nc(Cl)c(N)nc1N` is “inactive”.
With `C[C@H](N)CN1CCc2ccc(Br)cc21`, the Potency is 1880 nM (active).
The figure for `CN(C)c1ccc2nc3ccc(=[N+](C)C)cc-3sc2c1` is 6.9 nM (active); for `CCc1ccc(OCc2ccccc2C(=O)Nc2ccc3nc(C)cc(N)c3c2)cc1` it is “inactive”.
The entry for `COc1ccc(CCN(C)CCCC(C#N)(c2ccc(OC)c(OC)c2)C(C)C)cc1OC` (stereo not given) is “inactive”.
As for `C=CC(C)=C[C@@]1(C)SC(=O)C(C)=C1O`, the Potency result is “inactive”.
The entry for `Clc1ccc(COC(Cn2ccnc2)c2ccc(Cl)cc2Cl)c(Cl)c1` (stereo not given) is “inactive”; for `C[C@@H]1[C@@H](CC(C[C@H]2O[C@@H]3O[C@]4(C)CC[C@@H]5[C@H](C)CC[C@@H]([C@H]2C)[C@@]35OO4)C[S+](=O)([O-])c2ccc(COC(=O)N(C)C)cc2)O[C@@H]2O[C@]3(C)CC[C@H]4[C@H](C)CC[C@@H]1[C@@]24OO3` (stereo not given in full) it is “inactive”; for `CNCCCCOc1ccccc1Cc1ccccc1` it is “inactive”.
The entry for `O=C(Nc1ccc(Cl)cc1)Nc1ccc(Cl)c(Cl)c1` is “inactive”.
Turning to `CN(C)CC/C=C1\c2ccccc2COc2ccccc21`, the Potency was 1430 nM (active).
The value for `CCN(CC)CCCC(C)Nc1ccnc2cc(Cl)ccc12` (stereo not given) was “inactive”; that for `C[C@@H]1CCC2[C@@H](C)[C@@H](O)O[C@@H]3O[C@@]4(C)CC[C@@H]1[C@@]23OO4` (stereo not given in full) was “inactive”; that for `Oc1cc(Cl)ccc1Oc1ccc(Cl)cc1Cl` was 3350 nM (active).
Take `Cc1cccc(C)c1OCC(N)C(C)C` (stereo not given): the Potency is 5950 nM (active).
Consider `CN1C[C@H](C(=O)N[C@]2(C)O[C@@]3(O)[C@@H]4CCCN4C(=O)[C@H](Cc4ccccc4)N3C2=O)C[C@@H]2c3cccc4[nH]cc(c34)C[C@H]21`, for which the Potency result was “inactive”.
The entry for `CC1=CC(=O)c2ccccc2C1=O` is “inactive”.

Values taken from PubChem BioAssay AID743326 (National Center for Advancing Translational Sciences (NCATS), 2014).
